TEAD-YAP inh = TEAD-YAP interaction inhibition. HEK-TIYL cells, TEAD-Gal4/YAP UAS-luciferase luminescence. inhibition, % at 9.12 µM. hit rate 1.4% among 640,000. AID 1259422; in the data active means inhibition above about 32%;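 further: 0% = median of test compound wells and 100% = reference inhibitor wells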
FBW7 act = human FBW7 E3 ligase activation, primary screen. Q969H0. AlphaScreen FBW7–phospho-cyclin E peptide binding, activator screen. normalized activity (activation), % at 26.1 µM. hit rate 0.13% among 650,000; in the data active means normalized activity above about 1.9%;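 further: purified mutant Fbw7 with reduced substrate affinity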
Target sequence (Q969H0 whole entry, looked up): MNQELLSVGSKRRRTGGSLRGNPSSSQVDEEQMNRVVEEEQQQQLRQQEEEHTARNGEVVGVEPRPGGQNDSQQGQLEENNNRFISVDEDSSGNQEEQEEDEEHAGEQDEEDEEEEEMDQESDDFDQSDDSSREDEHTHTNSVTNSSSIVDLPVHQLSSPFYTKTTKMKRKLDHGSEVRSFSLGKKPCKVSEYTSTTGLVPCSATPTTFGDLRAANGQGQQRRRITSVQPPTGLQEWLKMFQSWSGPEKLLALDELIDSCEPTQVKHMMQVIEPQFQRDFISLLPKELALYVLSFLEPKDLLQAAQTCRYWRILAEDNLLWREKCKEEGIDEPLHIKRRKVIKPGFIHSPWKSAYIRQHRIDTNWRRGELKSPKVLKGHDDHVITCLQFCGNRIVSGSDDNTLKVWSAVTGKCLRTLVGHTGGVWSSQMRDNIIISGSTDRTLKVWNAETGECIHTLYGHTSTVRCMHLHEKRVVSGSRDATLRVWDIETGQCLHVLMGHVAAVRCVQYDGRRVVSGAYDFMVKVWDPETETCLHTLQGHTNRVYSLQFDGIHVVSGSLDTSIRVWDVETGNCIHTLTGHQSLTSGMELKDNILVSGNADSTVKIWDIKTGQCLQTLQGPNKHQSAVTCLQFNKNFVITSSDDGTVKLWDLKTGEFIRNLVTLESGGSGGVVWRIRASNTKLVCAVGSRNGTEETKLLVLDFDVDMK
GPR151 ag = activators of human GPR151; Q8TDV0; PathHunter beta-arrestin GPR151 cells, luminescence; activation, % at 11.2 µM; hit rate 1% among 650,000; AID 1508602; in the data active means activation above about 4.9%;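 further: 0% = median of compound wells and 100% = cells with positive control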
MITF primary = human MITF inhibition, primary screen; O75030; AlphaScreen MITF homodimerization, bead proximity signal; hit rate 0.91% among 650,000; inhibition, % at 2.6 µM; in the data active means inhibition above about 50%;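 further: 0% = vehicle wells with protein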
* marks the source's active call; other numbers are inactive results; ! = repeats disagree. An excerpt weighted towards active compounds, which were near 3.5% of everything screened.

SMILES | TEAD-YAP inh | FBW7 act | GPR151 ag | MITF primary
O=C(O)c1cc(N2C(=O)C3CC=CCC3C2=O)ccc1N1CCOCC1 (centres undefined) | 11.3 | 2.0* | 0.1 | 6.8
CN(C)CCNc1ccnc2c(-c3cc4ccccc4o3)cnn12 | 67.6* | 0.9 | -2.1 | -1.8
Cc1ccc(S(=O)(=O)N2CCOCC2)c(C)c1N1CCCC1=O | 4.9 | 0.0 | -0.7 | 6.7
COc1ccc(C(=O)Nn2c(C3CC3)nc3ccccc3c2=O)cc1 | -1.2 | -0.1 | -0.2 | 7.2
Cc1ncc(-c2ccncc2)c(C2CCCN(Cc3cccnc3)C2)n1 (centres undefined) | -7.8 | -0.1 | 0.5 | 3.1
COc1cc(C(=O)NN=C(C2CC2)C2CC2)cc(OC)c1OC | 58.8* | 0.0 | -0.6 | -4.5
Cn1c(Nc2cc(C(=O)NCc3cccc(C(F)(F)F)c3)ccn2)nc2ccccc21 | 35.2* | -0.1 | 0.8 | 10.4
CC(C)OC(=O)c1ccc(COC(=O)Cc2ccc([N+](=O)[O-])cc2)cc1 | -2.5 | -0.1 | -0.9 | -6.3
NS(=O)(=O)c1ccc(CN=Cc2ccc([N+](=O)[O-])cc2)cc1 | 0.5 | 0.6 | 1.6 | 11.4
CC(=C\c1sc2oc3ccccc3c2[n+]1CCO)/C=C1/Sc2oc3ccccc3c2N1CCO | -0.9 | 0.0 | -1.2 | -8.4
CSCCNc1nc2nonc2nc1N1CCOCC1 | 0.6 | 0.0 | 0.6 | 11.0
CCCn1cnc2cc(NCc3cc(OC)c(OC)c(OC)c3)ccc21 | -14.5 | -0.1 | 0.3 | -6.6
O=C1CCCC(=O)C1C1c2ccccc2Oc2ccccc21 | 5.3 | -0.1 | 3.3 | 1.0
Cc1ccc2nc(-c3ccc(O)cc3)sc2c1 | 98.0* | 0.1 | -7.3 | 9.0
Cc1csc(C(C#N)C2=NS(=O)(=O)c3ccccc32)n1 (centres undefined) | -19.0 | 0.1 | -0.2 | 0.5
O=C(c1ccc2c(=O)n(C3CCCCC3)c(=S)[nH]c2c1)N1CCc2ccccc2C1 | -12.4 | -0.1 | 0.3 | 7.8
COc1ccc(Nc2nccc(-c3cncc(N4CCOCC4)c3)n2)cc1 | 61.1* | 0.6 | -0.2 | 3.1
Cc1ccc(S(=O)(=O)N(C)c2ccc(C(=O)N3C(C)CCCC3C)cc2)cc1 (centres undefined) | 48.4* | 0.6 | 4.7 | 10.5
COc1cccc(C2C(C#N)=C(N)Oc3cc4ccccc4cc32)c1 (centres undefined) | 42.5* | -0.1 | 1.4 | 11.1
COc1ccc(C(C[N+](=O)[O-])Sc2cccc3cccnc23)cc1 (centres undefined) | 57.4* | -1.2 | -1.4 | 16.2
Cn1cc(-c2ccc3cnc(Nc4ccc(-n5cnc(N6CCOCC6)n5)cc4)nc3c2C2CC2)cn1 | 81.4* | 0.1 | -1.0 | 3.2
CC(=O)Oc1ccc(C2Nc3c(C(=O)O)cccc3C3C=CCC32)cc1 (centres undefined) | 10.3 | -1.0 | 0.1 | 66.0*
COc1ccc(-c2cn3cc(-c4ccc(F)cc4)nc3n2C)cc1 | 91.6* | -0.2 | 0.0 | 2.2
O=C(/C=C/Nc1ccccc1F)c1ccccc1 | 60.6* | -0.1 | -4.9 | 11.5
O=C(N[C@H]1C[C@H]2C(=O)N[C@@H](CO)C(=O)N2C1)OCc1ccccc1 | -3.3 | 0.0 | -1.1 | 18.2
SMILES | TEAD-YAP inh | FBW7 act | GPR151 ag | MITF primary
COc1ccc(C(=O)C2CCCN(Cc3ccc(N4CCNC4=O)cc3)C2)cc1OC (centres undefined) | -4.1 | 0.0 | 0.3 | 14.8
CC(=O)/C=C/n1c(=S)oc2ccccc21 | 57.1* | 0.0 | -0.6 | 7.2
OCCn1c(Cc2ccccc2)nc2ccccc21 | 97.8* | 0.3 | -10.6 | 3.8
COc1ccc(/C=C/C(=O)Nc2ccccn2)cc1 | 46.8* | 0.1 | -10.1 | 6.5
O=C(O)c1cc(N=Cc2nc(-c3ccc(Cl)cc3)oc2O)ccc1O | -1.3 | -0.3 | 0.5 | 10.9
CCC(C)C(=O)Nc1ccc(O)cc1C(=O)O (centres undefined) | -5.4 | 0.2 | -2.2 | 13.1
COCCNC(=O)[C@@H]1C[C@H](NCc2ccc(C(C)C)cc2)CN1Cc1ccccc1Cl | -10.0 | 0.7 | 1.4 | 7.2
CCOc1ccc2nc(Cl)c(CN(Cc3cccs3)C(=O)c3cnccn3)cc2c1 | 10.9 | -0.1 | 0.1 | 3.9
Cc1ccccc1C(=O)/C=c1\[nH]c(=O)/c(=C\c2cccc(O)c2)s1 | 56.9* | -0.2 | 0.3 | 4.0
CCc1ccc(C(=O)On2c(-c3ccc(C(C)(C)C)cc3)nc3ccccc3c2=O)cc1 | 39.1* | -0.6 | -0.6 | -6.0
CCOc1cc(C)ccc1OCc1nnc(SCC(=O)Nc2cccc(F)c2)n1C | 0.0 | -0.1 | -0.9 | -2.4
CCN1C(=O)CC(C(=O)Nc2ccc(Cl)cc2)SC1=Nc1ccc(OC)cc1 (centres undefined) | 37.7* | 0.2 | 1.7 | 0.5
CCC[C@@H]1NC(=O)[C@H]2CN(Cc3ccccc3)CCN2C1=O | -6.2 | 0.0 | -0.5 | 15.5
c1cncc(CNc2ccn3ncc(-c4cccc5ccccc45)c3n2)c1 | -8.3 | 0.1 | 0.2 | 8.3
Cc1cc(C)nc(SCC(=O)Nc2ccc(I)cc2)n1 | 5.4 | -0.1 | -0.1 | -9.6
COCCCNC(=O)Cc1cn(C)c2ccccc12 | -5.3 | -0.4 | -0.3 | -8.0
CC(=O)Oc1ccc(-c2nc3ccc(C)cc3s2)cc1 | 97.9* | 0.1 | -6.2 | 1.4
Cc1noc(C)c1CN1CCN(C(=O)c2cc(=O)c3ccccc3o2)CC1 | -3.8 | 0.0 | 0.8 | 9.6
CN1CCN(C2=NC(=O)/C(=C/c3ccccc3Cl)S2)CC1 | -18.8 | 0.7 | 3.2 | 7.2
OCCNc1nc(Nc2ccc3ncccc3c2)nc2c1ncn2-c1ccccc1 | 45.1* | 0.1 | -1.3 | 18.8
COc1ccc(S(=O)(=O)N2CCN(Cc3ccc([N+](=O)[O-])cc3)CC2)cc1 | -0.1 | -0.1 | 0.6 | 2.9
COc1cccc(/C=C2\CN(C)C/C(=C\c3cccc(OC)c3OC)C2=O)c1OC | 33.0* | -0.2 | -0.1 | 17.3
Cc1nc(-n2cnc3cc(C)c(C)cc32)c2c3c(sc2n1)CCC3 | -5.7 | -0.1 | 0.6 | -8.7
COCCNC(=O)[C@H]1C[C@@H](c2ccc(OC)cc2)NS(=O)(=O)N1C | 4.3 | 0.0 | -0.3 | -0.3
O=C(Nc1nc(-c2ccccn2)cs1)c1cccc(Oc2ccccc2)c1 | 37.1* | -0.1 | 2.0 | -1.8
SMILES | TEAD-YAP inh | FBW7 act | GPR151 ag | MITF primary
CCCCN1CCC(Nc2ccccc2)(C(N)=O)CC1 | 11.3 | 0.2 | 0.6 | 8.0
CC1=CC2=NC(=O)/C(=C\c3cc(C)n(-c4ccc(Cl)cc4)c3C)C(=N)N2O1 | 13.0 | 0.2 | 0.1 | 3.5
O=C(Nc1nc2c(s1)CCCC2)c1cc(F)c(F)c(F)c1F | 47.8* | 0.0 | 3.4 | 0.8
COc1cccc(-c2cc(C(=O)Nc3cc(OC)c(OC)c(OC)c3)on2)c1 | 42.1* | -0.3 | 0.1 | 3.6
COc1ccc(C(=O)Nc2nc3c(s2)CCCC3)c(OC)c1 | 94.8* | -0.2 | -10.0 | 4.2
COc1ccc(-c2cc(C(F)(F)F)n3nc(C(=O)NC(C)(C)C)cc3n2)cc1OC | -7.2 | 1.9* | -0.5 | -5.7
COC(=O)c1cccc(-n2c(C)cc(/C=C(\C#N)C(=O)Nc3ccc(OC)cc3)c2C)c1 | 52.6* | -0.2 | -1.1 | -8.3
c1ccc(-c2ncn(-c3ccc(Nc4cc(-c5cccc(N6CCOCC6)c5)ccn4)cc3)n2)nc1 | 78.2* | -0.5 | 0.4 | 11.9
CCN1/C(=C/c2c3ccccc3cc[n+]2CC)C=Cc2ccccc21 | 89.5* | -0.3 | 1.4 | 21.8
COc1ccc(OC)c(C2C(C#N)=C(N)Oc3c2ccc2ccccc32)c1 (centres undefined) | 51.0* | 0.2 | -1.7 | 5.4

From PubChem BioAssay
